BAZ2B inh: blocks human BAZ2B. AlphaScreen BAZ2B-H3K14Ac peptide displacement. Potency, µM (top dose mostly 114 µM), for inactives: top-dose activity change, negative = inhibition, usual class: inhibitors. 360,000 compounds, 4.4% hits. AID 504333; note: potency is the fitted concentration of half-maximal effect; % is set by controls: 0 for no effect and ±100 for the full control effect; nearly all actives have a fitted effect of over 60% in size
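Inhibition is scored as reduced AlphaScreen emission. The BAZ2B/b-H3(5-23)K14Ac complex (50 nM each) in PBS pH 7.4, 0.01% Tween-20 meets compound (up to 110 uM) for 30 min at RT before bead addition.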
HP1b chromo inh: blocks HP1-beta chromodomain binding to methylated histone tails; P83916; 390,000 compounds, 0.56% hits; AlphaScreen HP1-beta / biotin-H3K9me3 peptide binding; Potency, µM (doses to about 114 µM), for inactives: top-dose activity change, negative = inhibition, hits mostly inhibitors; AID 540317; note: potency is the fitted concentration of half-maximal effect; nearly all actives have a fitted effect of over 70% in size
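AlphaScreen: HP1-beta (50 nM) preformed 30 min with biotin-H3(1-18)K9me3 peptide (50 nM) in PBS pH 7.4, 0.01% Tween-20. Compound added for 30 min at RT, then streptavidin donor/nickel chelate acceptor beads (10 ug/mL) for 30 min.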
PI5P4K alpha inh: PI5P4K alpha (human) kinase inhibition | P48426 | PI5P4Kalpha enzyme, ADP-Glo luminescence, 60 min; stronger effect = lower value | max response, % | 330,000 compounds, 1.2% hits; active = max response of -50% or lower; inconclusive = between -30% and -50%; inactive = -30% or higher; note: value at the top dose of about 77 µM; % is set by controls: 0 for no effect and ±100 for the full control effect
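Human PI5P4Kalpha with substrate in 0.038 M HEPES pH 7.4, 0.28 mM EGTA, 0.1% CHAPS, 5% DMSO; reaction started with 5 microM ATP (final), 60 min at room temperature. ADP formed read by ADP-Glo luminescence.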
JMJD2A Tudor: JMJD2A Tudor domain (human) inhibition. AlphaScreen JMJD2A-Tudor / H3K4me3 peptide binding. 390,000 compounds, 4.4% hits. Potency, µM (top dose mostly 114 µM), for inactives: top-dose activity change, negative = inhibition, hits mostly inhibitors. O75164; note: potency is the fitted concentration of half-maximal effect; % is set by controls: 0 for no effect and ±100 for the full control effect; nearly all actives have a fitted effect of over 50% in size
PLK1 PBD block: inhibitors of human PLK1 polo-box domain binding; 360,000 compounds, 2.8% hits; Plk1 PBD binding of FITC phosphopeptide, fluorescence polarization; Potency, µM, for the others: max response, negative = inhibition, hits mostly inhibitors; note: potency is the fitted concentration of half-maximal effect; series mostly up to about 57 µM; % is set by controls: 0 for no effect and ±100 for the full control effect; nearly all actives have a fitted effect of over 65% in size
G9a inh: inhibitors of human histone lysine methyltransferase G9a; AID 504332; 350,000 compounds, 8.8% hits; Q96KQ7; G9a H3K9 monomethylation, AlphaScreen, 2 h; Potency, µM (highest dose often 102 µM), for the others: at the highest dose activity, negative = inhibition, usual class: inhibitors; note: potency is the fitted concentration of half-maximal effect; % is set by controls: 0 for no effect and ±100 for the full control effect; nearly all actives have a fitted effect of over 75% in size
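G9a (20 nM) preincubated 15 min RT with compounds, then 500 nM biotinylated H3K9 peptide and 20 uM SAM added; 2 h RT reaction. Monomethyl-H3K9 product detected by AlphaScreen with anti-H3K9me1 antibody, streptavidin donor and anti-rabbit IgG acceptor beads.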
* = called active by the depositor; u = inconclusive; x = not tested or not shown; [ ] = another dose, or the depositor's remark. Most compounds without a hit are left out; they make up all but 12% or so of the library. Unless noted, calls come from the whole dose curve; as a rule, active = well fitted curve in the direction sought with a large enough effect; inconclusive = small, poorly fitted or top-dose-only effect, or another doubt; inactive = no such curve, though single readings can be large; an effect the other way counts as inactive or inconclusive.

SMILES | BAZ2B inh | HP1b chromo inh | PI5P4K alpha inh | JMJD2A Tudor | PLK1 PBD block | G9a inh
CCc1ccc(NC(=O)CC2C(=O)N(c3cccc(C)c3)C(=O)N2Cc2ccco2)cc1 (centres undefined) | -24% | 51% | x | -25% | x | u
CCOc1cccc(C2C=C(c3ccc4c(c3)OCO4)NC(c3ccc(Cl)cc3)N2)c1O (centres undefined) | x | -9%[57 µM] | x | -9%[57.1 µM] | x | x
COCCCNC(=O)CN(c1ccc(OC)cc1)S(=O)(=O)c1ccc(NC(C)=O)cc1 | -21% | 22% | -2 | -23% | -8% | 35%[12.7 µM]
Cc1c(NC(=O)/C=C/c2cn(-c3ccccc3)nc2-c2ccc(F)cc2)c(=O)n(-c2ccccc2)n1C | u | -19% | -30 | u | 11µM* | u
O=C(CS(=O)(=O)c1cccc2nsnc12)Nc1ccc(F)cc1F | -1% | 23% | x | -10% | x | 0%[59 µM]
O=C(NCC(c1cccnc1)N1CCc2ccccc2C1)C(=O)Nc1ccccc1F (centres undefined) | u | -10% | x | u | x | u
O=C(CN1CCN(C(=O)c2ccco2)CC1)Nc1ccc2c(c1)OCCO2 | -27% | 26% | -2 | -3% | -8% | 50µM*
CC(=O)c1ccc(S(=O)(=O)NCCC(=O)NC2CCN(Cc3ccccc3)CC2)cc1 | x | 14µM* | -2 | 4.5µM* | -17% | x
Brc1ccc(OCc2ccccc2)c(CNCc2ccncc2)c1 | 79µM* | 14% | x | u | -3% | -37%[0.0925 µM]
CC[C@@H]1OC(=O)[C@H](C)[C@H](O[C@@H]2C[C@](C)(OC)[C@H](O)[C@H](C)O2)[C@H](C)[C@H](O[C@@H]2O[C@@H](C)C[C@@H](N(C)C)[C@@H]2O)[C@](C)(O)C[C@H](C)C(=NOCOCCOC)[C@H](C)[C@H](O)[C@]1(C)O | x | x | x | x | x | 31%[21.5 µM]
COc1cccc(CNc2sc3c(c2C(=O)Nc2ccc(OC)cc2OC)CCC3)c1 | -18% | u | x | u | x | 13µM*
CCOc1ccc(C(=O)C(C)OC(=O)C2CCN(c3ccc(C(F)(F)F)cn3)CC2)cc1 (centres undefined) | 16% | 68% | 2 | 26% | -1% | 56µM*
Cc1cccc(N=Nc2c(N)n[nH]c2-c2ccc(Cl)cc2)c1 | u | -17% | x | u | -11% | 22%[0.501 µM]
COc1cccc(CN2CCN(Cc3ccccc3C(F)(F)F)CC2)c1 | 25µM* | 20µM* | -2 | 28µM* | -6% | 4.5µM*
CCN(CC)S(=O)(=O)c1cccc(-c2n[nH]c(=S)n2CC(C)C)c1 | 5% | 8% | -10 | 10µM* | -9% | 3.2µM*
CC(=O)c1cccc(OCC(=O)c2cc(C)n(-c3cc(C)on3)c2C)c1 | u | -20% | -1 | -24% | -12% | 50µM*
COC(=O)c1ccccc1NC(=S)NC(NC(=O)c1ccccc1[N+](=O)[O-])C(Cl)(Cl)Cl (centres undefined) | 1% | 1% | -8 | -20%[57.1 µM] | 27µM* | 3.5µM*
COCCNC(=O)COc1cccc(Oc2ccccc2)c1 | -6% | 12% | x | -10% | -14% | -1%[12.7 µM]
NNc1nc2sc3c(c2c(=O)n1Cc1ccccc1)CCC3 | -23% | -18% | -74* | -32% | -10% | u
O=c1[nH]c(NC2CCCCC2)c([N+](=O)[O-])c(=O)[nH]1 | 11% | 39% | -76* | 1% | -2% | -3%[59 µM]
COc1cc2c(cc1OC)[C@@H](Cc1ccc(OCCC#N)cc1)N(C)CC2 | 5% | 7% | 2 | -2% | -15% | 35µM*
COc1ccc(OC)c(C(c2c(O)nc(SC)[nH]c2=O)c2c(O)nc(SC)[nH]c2=O)c1 | -2% | 23% | u | -14% | u | 50µM*
O=C(Cc1ccccc1)NCC(=O)OCC(=O)c1cccc2ccccc12 | x | 17%[57 µM] | x | -6%[57.1 µM] | x | x
Cc1c(C(=O)NCc2ccccc2)oc2c1-c1[nH]ncc1CC2 | u | 36% | x | 1% | x | u
CCc1ccc(C(=O)c2cn(CC(=O)Nc3ccc4c(c3)OCO4)c3ccc(CC)cc3c2=O)cc1 | 79µM* | 47% | x | -19% | x | u
SMILES | BAZ2B inh | HP1b chromo inh | PI5P4K alpha inh | JMJD2A Tudor | PLK1 PBD block | G9a inh
Cn1c(=O)c2c(-c3ccc(Cl)cc3)n(Cc3ccccc3)cc2n(C)c1=O | -21% | 28% | x | -18% | x | 6%[59 µM]
CSc1cccc(N2CC(C(=O)Nc3cccc(S(=O)(=O)N4CCCC4)c3)CC2=O)c1 (centres undefined) | u | -11% | 4 | u | -11% | 11µM*
COc1ccc(NS(=O)(=O)c2cc(NC(=O)c3ccccc3)ccc2N2CCOCC2)cc1 | x | 22% | -4 | -29% | -1% | x
Cc1ccc(-c2c(C#N)c(N)nc3c2CCCCC3)cc1 | 6% | 39% | x | -10% | -5% | 14%
Cn1c(SCc2ccc(Br)cc2)nnc1-c1ccccn1 | 79µM* | 3% | -1 | -5% | -7% | u
O=[N+]([O-])c1cc(/C=N/N2CCN(Cc3ccccc3)CC2)ccc1Cl | 11µM* | u | 5 | u | -7% | 28µM*
COc1ccc(NC(=O)N2CCCC3(CCN(C(=O)c4c(C)noc4C)CC3)C2)cc1 | x | x | x | x | x | -3%[12.7 µM]
Cc1ccc(/C=C2/N=C(c3ccccc3)NNC2=O)cc1 | -20% | 12% | 1 | -34% | -24% | 14µM*
CC#CCOC(=O)C1=CCCN(C)C1 | x | x | x | x | x | 15%[59 µM]
CCCn1c(=N)c(C(=O)NC2CCCCC2)cc2c(=O)n3cc(C)ccc3nc21 | 0% | 23% | x | -1% | x | -32%[59 µM]
COC(=O)c1ccc(NCc2cc(O)ccc2O)cc1O | x | 56µM* | -27 | 8.9µM* | -6% | x
COc1ccc(/C=C2\SC(=S)N(CCCC(=O)N3CCN(C)CC3)C2=O)cc1OC | x | 21% | -1 | -3% | 3% | x
C/C(CC(=O)Nc1cccc2c1CCCC2)=N\NC(=O)c1ccccc1N | 13% | 6% | x | -21% | -6% | 10%[2.33 µM]
COc1ccc(Br)cc1CNC(=O)c1ccc2nc(C(C)C)oc2c1 | 3% | 0%[57 µM] | x | -23% | x | 6%[59 µM]
C=CCN1C(=O)N/C(=C/c2ccc(C)o2)C1=O | -1% | -8% | -14 | -18% | u | u
CC(=O)Nc1c2c(nn1-c1ccc(Cl)cc1)CSC2 | -13%[57.1 µM] | 43% | 1 | -10% | -16% | 23%
Cc1cc(N2C(=O)C(O)=C(C(=O)c3cc4ccccc4o3)C2c2ccc(Cl)cc2)no1 (centres undefined) | u | -3% | -72* | u | u | -7%[0.0925 µM]
Cc1ccccc1NC(=S)NCCSc1ccc(Cl)cc1 | u | 7% | -2 | 89µM* | -7% | 33%[59 µM]

High-throughput results (PubChem BioAssay)
